Source: PubChem BioAssay
UDG counterscr – blocks uracil-DNA glycosylase in AID counter-screen; AID 1347430; FRET deamination/UDG coupled assay, UDG read, 4 h; Potency, µM (highest dose often 115 µM), for the others: top-dose activity change, negative = inhibition, most hits filed as inhibitors; 91,000 compounds, 0.14% hits; further: nearly all actives have a fitted effect of over 65% in size
AID inh – blocks human AID cytidine deaminase activity; Q9GZX7; AID deamination FRET fluorescence, UDG-coupled, 4 h; Potency, µM (top dose mostly 115 µM), hits mostly inhibitors; 91,000 compounds, 0.32% hits; further: nearly all actives have a fitted effect of over 25% in size
Target sequence (Q9GZX7 whole entry, looked up): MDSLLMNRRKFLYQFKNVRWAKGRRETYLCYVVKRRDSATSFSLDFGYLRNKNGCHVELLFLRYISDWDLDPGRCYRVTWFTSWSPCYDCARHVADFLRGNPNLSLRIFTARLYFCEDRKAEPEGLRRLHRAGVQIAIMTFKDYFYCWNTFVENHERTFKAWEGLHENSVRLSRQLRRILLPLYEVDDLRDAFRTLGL
* marks the source's active call; other numbers are inactive results; i = inactive; ? = inconclusive; ! = a repeat was not active; [ ] = another dose, or the depositor's remark. Rows were chosen to be rich in hits. Some 0.4% of all compounds tested hit in one or more screens of this group. The call rests on the fitted dose curve; in most records, active means well fitted curve in the direction sought with a large enough effect; inconclusive means small, poorly fitted or top-dose-only effect, or another doubt; inactive means no such curve, though single readings can be large; an effect the other way counts as inactive or inconclusive. On the % scale 0 is the no-effect control and ±100 the full control effect; potency means the concentration at half of the fitted maximal effect.

SMILES	UDG counterscr	AID inh
Cc1ccc(C)c(N(C)C(=O)C2CCN(c3ncnc4c3nc3n4CCCCC3)CC2)c1	-10%	79µM*
CCn1c2ccccc2c2cc(NC(=O)COc3cc(C)ccc3C)ccc21	?	i
COC(=O)CSc1nc2c(c(-c3cccs3)c1C#N)CCCC2	-6%	i
Cn1c(=O)c2c(-c3ccc(Cl)cc3)n(CCc3ccccc3)cc2n(C)c1=O	-18%	?
CC(=O)Nc1cccc(NC(=O)COC(=O)c2cc3ccccc3[nH]2)c1	-2%	i
CCOc1cc(CNc2ccc(O)cc2)ccc1OCc1ccc(Cl)cc1	-7%	?
CC(=O)N1CCc2c(sc3c2c(=O)n(-c2ccccc2Cl)c(=O)n3Cc2cccc(C)c2)C1	?	35µM*
CN(C)c1ccc(C(=O)NCc2ccc3c(c2)CCN3C(=O)c2ccccc2)cc1	79µM*	i
CCc1nn(C(C)C(=O)N2CCN(c3cccc(C(F)(F)F)c3)CC2)c(=O)c2cc3occc3n12 (configuration not stated)	-15%	32µM*
Cc1ccc(C(=O)c2cn(Cc3ccccc3F)c3cc4c(cc3c2=O)OCCO4)cc1	-12%	?
Cc1ccc(NC(=O)Nc2nnc(N(C)Cc3ccccc3)s2)c(C)c1	-10%	i
CCOc1ccc(CCNC(=O)c2cc3c(-c4ccc(OC)c(OC)c4)nn(C)c3s2)cc1OCC	79µM*	?
CCCn1c(=O)[nH]c(=O)c2c1nc(-c1ccc(C#N)cc1)n2CCN1CCOCC1	-8%	i
Cc1ccc(CNC(=O)c2ccc(-c3nc(CS(=O)c4ccccc4)c(C)o3)cc2)cc1 (configuration not stated)	-29%	i
Cc1ccc(-c2cn3c4ccccc4nc3n2CCCN2CCCC2)cc1	-11%	i
COc1cccc(-c2cc(C(F)(F)F)nc(NCc3ccc(F)cc3)n2)c1	-16%	?
COc1cccc2cc(C(=O)Nc3ccccc3Oc3ccccc3)c(=O)oc12	2%	i
CCOc1ccc(-n2c(Cc3ccccc3)nnc2SCc2nc(-c3ccccc3OC)no2)cc1	-19%	?
Cc1ccc(CNC(=O)c2ccc3nc(N4CCCCC4)sc3c2)cc1	-9%	i
Cc1cc(NC(=O)c2oc3c(c2C)-c2[nH]ncc2CC3)ccc1Br	-17%[57.5 µM]	35µM*
COc1ccc(OC)c(-c2noc(CSc3nnc(-c4ccccc4)n3-c3ccccc3)n2)c1	5%	i
O=C(COC(=O)CC12CC3CC(CC(C3)C1)C2)Nc1ccc(F)c([N+](=O)[O-])c1	8%	i
CCc1cccc(NC(=O)c2c(C)oc3ncnc(N4CCCCC4)c23)c1	89µM*	i
COc1ccc(S(=O)(=O)N(CC(=O)Nc2cc(C)cc(C)c2)c2ccc(Cl)cc2)cc1	-1%	i
Cc1cccc(-c2nc(CN3CCCC(C(=O)N4CCN(c5cc(Cl)ccc5C)CC4)C3)c(C)o2)c1 (configuration not stated)	89µM*	?
SMILES	UDG counterscr	AID inh
Cc1c(C(=O)N(C)C)sc2c1c(=O)n(-c1ccc(F)cc1)c(=O)n2Cc1ccccc1C#N	89µM*	i
CCN(CC)c1ccc(C(=O)NCc2ccc3c(c2)CCN3C(=O)c2ccccc2)cc1	19%	i
Cc1ccc2nc(-c3ccc(C)s3)cc(C(=O)NCc3ccco3)c2c1	-1%	i
O=C(CSc1nccn1-c1ccc(Cl)cc1)Nc1ccc(Cl)c(Cl)c1	-5%	i
COc1cccc(C(CC(=O)Nc2ccc(F)c(Cl)c2)n2cccc2)c1 (configuration not stated)	-11%	i
CSc1cccc(N/C=C/C(=O)c2ccc(C)c(C)c2)c1	-9%	i
Fc1cccc(Cl)c1C1NC(=S)NC2=C1CCc1ccccc12 (configuration not stated)	-9%	i
O=C1CC(O)=C(Br)O1	5%	i
COc1ccc(S(=O)(=O)N2CCn3cccc3C2c2ccccc2)cc1 (configuration not stated)	?	i
COc1ccc(OC)c(C2C(C(=O)Nc3ccc(C)cc3C)=C(C)Nc3c(C(=O)Nc4ccc(F)cc4)cnn32)c1 (configuration not stated)	-9%	?
COc1cccc(-c2nc(CS(=O)CC(=O)N3CCN(c4cccc(C(F)(F)F)c4)CC3)c(C)o2)c1 (configuration not stated)	-14%[57.5 µM]	45µM*
CC(Sc1n[nH]c(=O)n1C1CC1)C(=O)c1ccc(Br)cc1 (configuration not stated)	4%	i
Cc1nc2c(-c3ccccc3)c(C)[nH]n2c(=O)c1Cc1ccc(C(C)C)cc1	79µM*	i
CCOc1cccc2c(C)nc(Nc3nc(C)c(CC)c(=O)[nH]3)nc12	-7%	50µM*
Cc1ccc2c(c1)-c1c(cnn1CC(=O)N1CCN(c3cc(C)ccc3C)CC1)CO2	-11%	40µM*
CC(C)C(NS(C)(=O)=O)C(=O)Nc1cccc(Cl)c1 (configuration not stated)	3%	i
Cc1cccc(-c2cc(Nc3ccc(C)c(C)c3)nc(C)n2)c1	-12%	i
COc1cc(/C=C(\C#N)C(=O)Nc2nnc(C(F)(F)F)s2)ccc1OCc1ccc(C(F)(F)F)cc1C(F)(F)F	-7%	50µM*
CCOc1ccc(-c2nc(CSCC(=O)N3CCN(c4cccc(C(F)(F)F)c4)CC3)c(C)o2)cc1	29%	32µM*
CCc1ccc2c(c1)NC(c1ccc(OC)cc1)=NC(c1ccncc1)=N2	89µM*	?
NNc1ccc(S(=O)(=O)c2ccc(NN)cc2)cc1	-17%	i
C=C(C)[C@@H]1CCC2(COC(C)=O)CC[C@]3(C)C(CCC4[C@@]5(C)CCC(=O)C(C)(C)C5CC[C@]43C)C12 (some centres not stated)	-5%	i
Cc1ccc(-n2c(SCc3nc(-c4ccccc4C)no3)nnc2-c2ccncc2)cc1C	?	32µM*
CCc1ccc(Nc2nc3ccccc3nc2NS(=O)(=O)c2ccccc2)cc1	3%	28µM*!
CC(=O)N1CCc2c(sc3c2c(=O)n(Cc2ccccc2)c(=O)n3Cc2cccc(Cl)c2)C1	?	32µM*
SMILES	UDG counterscr	AID inh
COc1ccc(C2=NC(c3ccncc3)=Nc3ccc(OC)cc3N2)cc1	-26%	i
Cc1oc(-c2cccc(Cl)c2)nc1CN1CCC(C(=O)NCCCN2CCN(c3ccccc3F)CC2)CC1	-6%	i
Cc1ccc(NC(=O)C2=C(c3ccccc3)NC(=S)NC2c2ccc(F)cc2)cc1 (configuration not stated)	-2%	i
Cc1ccc(NC(=O)CCN2CCN(CCO)CC2)cc1C	34%	i
CC(C)(C)C1CCc2c(sc(NC(=O)c3ccccc3F)c2C(=O)NCc2ccco2)C1 (configuration not stated)	-12%	11µM*
COCCCNC(=O)c1oc2c(c1C)-c1nn(Cc3ccc(Cl)cc3)cc1CC2	-14%[57.5 µM]	i
Cc1nc2c(C(=O)NCCc3ccccc3)c[nH]n2c(=O)c1Cc1ccc(F)cc1Cl	-7%	i
COC(=O)C1=C(C)NC(=O)NC1c1cn(-c2ccccc2)nc1-c1ccc(OC)c(Cl)c1 (configuration not stated)	-21%	i
CCC1c2ccsc2CCN1C(=O)COc1ccc2c(C)cc(=O)oc2c1 (configuration not stated)	-1%	i
COc1ccc(-c2noc(CSc3nnc(-c4ccccc4)n3C)n2)cc1	-24%	i
CCc1c(C)sc(NC(=O)c2cc(-c3ccc(C)cc3C)nc3ccccc23)c1C#N	-12%	i
COc1cccc(NC(=O)CCN2CCN(c3ccccc3)CC2)c1	-7%	i
